The text below walks through data of PubChem BioAssay (EPA / NIEHS).

The structures appear in SMILES notation. Where “and” joins values, the source holds several entries; their conditions need not be identical. Identical values can stand only once. Calls of active or inactive are those of the source. How the source made its calls: active means hit-call score of the fitted dose curve at least 0.9, where 1 is the maximum; inactive means score below 0.9.

Read-out in this test: Vascular cell adhesion molecule 1 (VCAM1), VCAM1 (gene 7412)
The experiment in a line: BSK_IMphg_VCAM1: BioMAP Diversity Plus: IMphg Assay for Vascular cell adhesion molecule 1 (VCAM1) Biomarker Activity (AID 2284286). As to conditions: primary human endothelial cells with macrophages. How it is done:
BSK_IMphg is a cell-based, multiplexed-readout assay that uses venular endothelial cells and macrophages, a human vascular primary cell, with measurements taken at 24 hours after chemical dosing in a microplate: 96-well plate.BSK_IMphg_VCAM1 is an assay component measured in the BSK_IMphg assay. It measures VCAM-1 antibody related to regulation of gene expression using ELISA technology.Data from the assay component BSK_IMphg_VCAM1 was analyzed at the endpoint, BSK_IMphg_VCAM1, in the positive analysis fitting direction relative to DMSO as the negative control and baseline of activity. Using a type of binding reporter, gain or loss-of-signal activity can be used to understand protein changes. To generalize the intended target to other relatable targets, this assay endpoint is annotated to the 'cell adhesion molecules' intended target family, where the subfamily is 'Immunoglobulin CAM'.
The levels of cell surface (or secreted, indicated by the prefix "s") biomarker endpoints were measured by ELISA. Overt cytotoxicity to cells in confluent adherent cultures (all systems other than the BT system) was assessed by measuring total protein levels using sulforhodamine B (SRB) staining in parallel cultures at the time of biomarker measurements, indicated as SRB endpoints. For proliferation assays for adherent cell types, individual cell types are cultured at sub-confluence and relative cell numbers quantified by SRB staining at time points optimized for each system (48 h: 3C and CASM3C systems; 72 h: BT and HDF3CGF systems; 96 h: SAg system). SRB was performed by staining cells with 0.1% SRB after fixation with 10% TCA and reading wells at 560 nm.Viability and proliferation of PBMC (T cells) was quantified by Alamar Blue reduction for the SAg and BT systems. For PBMC viability (referred to as PBMC Cytotoxicity within the assay endpoint names), cells were plated (75,000/well in a 96-well plate) and then chemical samples added for 1 h before addition of activators, SEB and TSST-1 (20 ng/mL final concentration each). Cells were incubated for 90 h. Then, Alamar Blue (20 uL/well) (Invitrogen, Cat DAL1100) was added for 6 h, and the plates were read with a fluorescence microplate reader at 546/580 nm (excitation/emission). For PBMC proliferation, cells were plated and activated as above but incubated for only 16 h prior to addition of Alamar Blue. Plates were read after 6 h.
For `O=C(CC(=O)C(F)(F)C(F)(F)C(F)(F)F)c1cccs1`, the AC50 (in general, the midpoint of the concentration-response curve, whichever way the signal moves) is 50.5 µM (active) and 43.4 µM (active).
Regarding `C=CC(=O)OCCC(F)(F)C(F)(F)C(F)(F)C(F)(F)C(F)(F)C(F)(F)C(F)(F)C(F)(F)F`, the outcome was inactive.
Turning to `O=P(O)(O)CCC(F)(F)C(F)(F)C(F)(F)C(F)(F)C(F)(F)C(F)(F)C(F)(F)C(F)(F)F`, the result was inactive.
Turning to `CN(CCO)S(=O)(=O)C(F)(F)C(F)(F)C(F)(F)C(F)(F)C(F)(F)C(F)(F)C(F)(F)C(F)(F)F`, the outcome was inactive.
As for `OCC(F)(F)C(F)(F)C(F)(F)C(F)(F)C(F)(F)C(F)(F)C(F)(F)C(F)(F)C(F)(F)C(F)(F)C(F)(F)F`, the result was inactive.
Regarding `O=C(O)CCC(F)(F)C(F)(F)C(F)(F)C(F)(F)C(F)(F)C(F)(F)F`, the result was inactive.
Consider `O=S(=O)(O)C(F)(F)C(F)(F)C(F)(F)C(F)(F)C(F)(F)C(F)(F)C(F)(F)C(F)(F)C(F)(F)C(F)(F)F`, for which the result was inactive.
As to `O=P(O)(O)CCC(F)(F)C(F)(F)C(F)(F)C(F)(F)C(F)(F)C(F)(F)F`, the outcome was inactive.
Consider `O=C(O)C(F)(F)OC(F)(F)C(F)(F)OC(F)(F)C(F)(F)OC(F)(F)C(F)(F)C(F)(F)C(F)(F)F`, for which the AC50 was 51.8 µM (active) and 48.8 µM (active).
Regarding `O=C(O)CCC(F)(F)C(F)(F)C(F)(F)C(F)(F)C(F)(F)F`, the result was inactive.
With `CN(Cc1cnc2nc(N)nc(N)c2n1)c1ccc(C(=O)N[C@@H](CCC(=O)O)C(=O)O)cc1`, the outcome was inactive.
